The values below come from ChEMBL document CHEMBL1157539, “Thousands of chemical starting points for antimalarial lead identification” (Nature, 2010).

The subject of this test is HepG2. The experiment in a line: GSK_TCMDC: Percent inhibition of human HepG2 cell line. Test compounds present at 10uM. Type of test: functional.
In general, Inhibition refers to how much of the control response was suppressed. With `CCOC(=O)NC1=NC(C)(C)N(OCCCOc2ccc(C)cc2C)C(NC(=O)OCC)=N1`, the Inhibition turned out to be 63%. Under `CC(C)CN(c1nc(C(=O)NNC(=O)[C@H](CC2CC2)NC(=O)c2cc3cc(OCCN(C)C)ccc3o2)cs1)C1CC1` stands 0%.

In turn, `O=C(CCc1c[nH]cn1)Nc1ccc(-c2ccc(-c3nc4cc(F)ccc4[nH]3)cc2)cc1` showed an Inhibition of 26%. Take `CN1C(C)(C)CC(NC(=O)c2ccc(-c3nc4cc(Cl)ccc4[nH]3)cc2)CC1(C)C`: the Inhibition is given as 23%. `O=C(NCCCCN1CCC2c3cccc(O)c3CCC21)c1ccc(-c2ccccc2)cc1` (stereo not drawn) came in with an Inhibition of 23%. As for `Cc1[nH]c(C)c(-c2ccc(CCc3ccc(N)cc3)cc2)c(=O)c1Cl`, the figure is 2%; as for `Clc1nc(Cl)c2c(ccn2Cc2ccccc2)n1`, 0%. As for `O=C(Nc1cc(F)cc(F)c1)N1CCOC(CCN2CCC3(CCc4ccccc43)CC2)(c2ccc(Cl)c(Cl)c2)C1` (stereo not drawn), the figure is 32%. Under `Clc1ccccc1/C=C/c1cncnc1Nc1ccc2[nH]c(Cc3ccccc3)nc2c1` stands 4%; under `Br.CCCCCCCCn1c2c(c(=N)c3c1CCC3)CCC2`, 47%.

Turning to `O=C(/C=C/c1ccc(Cl)c(Cl)c1)NCCCCCN1CCC(NC(=O)Nc2ccc(OC(F)F)cc2)CC1`, the Inhibition turned out to be 33%. `O=C(NC1CCN(Cc2ccc(Cl)cc2)CC1)c1cn(-c2ccccc2)nc1-c1cccnc1` gave an Inhibition of 13%.

Compound `O=C(Nc1ccc(-c2ccc(-c3nc4cc(C(F)(F)F)ccc4[nH]3)s2)cc1)c1c[nH]cn1` had an Inhibition of 66%.

`Cc1cc(N[C@@H](CC(C)C)C(=O)NCCc2ccccc2)nc(NCc2ccccc2C)n1.O=C(O)C(F)(F)F` came in with an Inhibition of 17%. In turn, `COc1cc(NCCCCCNc2cc(Cl)nc3ccccc23)nc2ccccc12` returned an Inhibition of 17%. As for `O=C(NCc1cccc(OC(F)(F)F)c1)c1cnc2c(c1)nc(-c1c[nH]c(-c3ccccc3)n1)n2CCc1c[nH]cn1`, the figure is 0%. Under `O=C(Cc1cccc(O)c1)Nc1ccc(-c2cccc(-c3nc4cc(C(F)(F)F)ccc4[nH]3)c2)cc1` stands 14%; under `COc1cccc(C(=O)Nc2nc3c(s2)CCN(Cc2ccccc2N2CCNCC2)CC3)c1.O=C(O)C(F)(F)F`, 7%; under `COc1cc(CNCCCNc2cc(=O)c3ccccc3[nH]2)c2c(c1)C(C)CN2C(=O)OC(C)(C)C` (stereo not drawn), 0%.

`CCN(CC)c1ccc(NC(=S)NC2CCN(CCCCCNC(=O)/C=C/c3ccc(Cl)c(Cl)c3)CC2)cc1` yielded an Inhibition of 16%. Compound `COc1ccc(CCN(C)CCCN2CCC(NC(=O)c3cccc4c(=O)c5ccccc5[nH]c34)CC2)cc1OC.O=C(O)C(=O)O` showed an Inhibition of 19%. Regarding `COc1ccc(-c2ccc(NC(=O)c3cccc(Cl)c3)cc2)cc1CN(C)CCO.O=C(O)C(F)(F)F`, the Inhibition is 39%.

`CC(=O)Nc1cccc(NC(=O)CSc2ccc(-c3nc4ccccc4[nH]3)cn2)c1` displayed an Inhibition of 22%. On to `COc1cccc(CN2CCCN(Cc3cccc(NC(=O)c4cc5ccccc5s4)c3)CC2)c1.O=C(O)C(F)(F)F`, for which the Inhibition turned out to be 17%.

`CCCCc1ccc(NC(=O)Nc2cccc(CCNCc3ccccc3)c2)cc1.O=C(O)C(F)(F)F` showed an Inhibition of 3%.

Take `Br.COc1ccc(OC)c2c1CCN(C)C2Cc1cccc2ccccc12` (stereo not drawn): the Inhibition is 13%. As for `CCN(CC)CCN(Cc1ccc(-c2ccc(Cl)s2)cc1)C(=O)Cn1c(CCc2cccc(F)c2F)nc(=O)c2ccccc21.O=C(O)C(O)C(O)C(=O)O`, the figure is 24%; as for `O=C(O)C(F)(F)F.OCCN1CCN(Cc2cccc(-c3cccc(-c4nc5cc(F)ccc5[nH]4)c3)c2)CC1`, 41%.
